Assay outcomes as filed in PubChem.
FECH block: blocks human mitochondrial ferrochelatase activity; P22830; purified FECH, Ni-mesoporphyrin absorbance 550 nm; calls only at 10 µM (by protocol); 20,000 compounds, 3.3% hits; AID 1671448;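 active means enzyme reaction rate more than 3 SD below the solvent-only control wells on the same plate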;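 further: lower slope than DMSO wells means FECH inhibition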
Target sequence (P22830 whole entry, looked up): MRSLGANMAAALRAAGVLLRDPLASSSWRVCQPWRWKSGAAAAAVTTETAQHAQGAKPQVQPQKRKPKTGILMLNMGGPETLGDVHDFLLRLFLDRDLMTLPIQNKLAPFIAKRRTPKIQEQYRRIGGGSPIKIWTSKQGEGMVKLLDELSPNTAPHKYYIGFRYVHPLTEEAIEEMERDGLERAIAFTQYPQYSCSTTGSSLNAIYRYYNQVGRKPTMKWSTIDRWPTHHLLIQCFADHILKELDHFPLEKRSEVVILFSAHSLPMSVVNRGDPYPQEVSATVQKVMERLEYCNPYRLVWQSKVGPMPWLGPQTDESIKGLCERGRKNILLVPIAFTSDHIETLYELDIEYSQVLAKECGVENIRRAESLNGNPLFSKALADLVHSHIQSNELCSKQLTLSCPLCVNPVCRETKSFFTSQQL
Numbers without * were called inactive; i = inactive; + = active, no number. This excerpt belongs to a sample that is enriched for hits.

SMILES	FECH block
Cc1ccc(Cc2nc3nc4c(c(N5CCN(c6cccc(C)c6)C(C)C5)n3n2)CCC4)cc1 (centres undefined)	i
Cc1cc(F)ccc1S(=O)(=O)N1CC(c2ccncc2)C1	i
O=C(NCC1CCCO1)c1ccc(CN2C(=O)CCn3nc(-c4cccc(Cl)c4)cc32)cc1 (centres undefined)	i
Cc1ccc(N2CCC(=O)N(CC3CC3)C(C(C)C)C2)nn1 (centres undefined)	i
CCc1nc(C)sc1CNC(=O)c1sccc1NC(C)=O	i
CCc1nc2nc(C)[nH]n2c(=O)c1NC(=O)Nc1ccc(C)c(Cl)c1	i
CN(CCOc1ccccc1)c1ncnc2[nH]ccc12	+
O=C(CN1CCN(S(=O)(=O)N2CCCC2)CC1)NCc1ccccc1F	i
Cc1ccc(N(Cc2nc3nc(C)cc(C)n3n2)C(=O)c2ccc(C(C)(C)C)cc2)cc1	+
COc1ccc(NC(=O)NCCn2c(-c3ccncc3)nc3cccnc32)cc1	i
O=C(CCN1CCC(OCc2cccnc2)CC1)NC1CCCCCC1	+
CCCC(=O)N(Cc1nc2nc(C)cc(C)n2n1)c1ccc(F)cc1	i
O=S(=O)(NCc1ccccc1)NC(Cn1cccn1)c1ccccc1 (centres undefined)	i
CCn1c(C2CCN(S(=O)(=O)c3ccc(C)c(C)c3)CC2)n[nH]c1=O	i
Cc1cccc(-c2nc3nc(CN4CCN(c5ccccc5)CC4)cc(=O)n3[nH]2)c1	i
Cc1cccc(Cn2c(CNS(=O)(=O)c3ccc(F)cc3)nc3cccnc32)c1	i
Cc1nn(C)c(C)c1C(C)NC(=O)c1cc(-c2ccc(O)cc2)n[nH]1 (centres undefined)	i
CCOc1ccc(Nc2nc(NCC3CCCO3)nc3c2cnn3-c2ccccc2)cc1 (centres undefined)	+
CCOc1ccc(CNC(=O)CN2C(=O)CN(C)C(=O)c3ccccc32)cc1OC	i
O=c1cc(CN2CCOCC2)nc2nc(NCc3ccc(Cl)cc3)[nH]n12	i
FC(F)Sc1ccc(Nc2nc(N3CCOCC3)nc3c2cnn3-c2ccccc2)cc1	+
CC(C)c1cc(C(=O)N2CCCCC2CCN2CCOCC2)on1 (centres undefined)	i
COc1ncccc1-c1ccc(NS(C)(=O)=O)nc1	i
Cc1ccc(-c2cc(O)c3c(c2)CN(C(=O)CN2CCNCC2)CCO3)s1	i
CCC(C(=O)Nc1ccc(Nc2nc(C)cc(Nc3ccccc3)n2)cc1)c1ccccc1 (centres undefined)	i
SMILES	FECH block
C=CCn1cc(CNC(C)C2=CCCCC2)c(C)n1 (centres undefined)	i
O=C(CCC(=O)N1CCc2cc(S(=O)(=O)Nc3ccccc3)ccc21)N1CCCCCC1	i
CCc1c(C)nc2ncnn2c1Sc1ccccc1NC(=O)COc1ccccc1C	i
O=C(O)c1cc(O)cc(-c2ccccc2CN2CCOCC2)c1	+
CCCc1cc(=O)n2[nH]c(CNc3ccccc3C)nc2n1	+
Cc1ccc(C2=CC(c3ccc(Cl)cc3)n3nc(NC(=O)c4cccc(Cl)c4)nc3N2)cc1 (centres undefined)	i
CCCCNC(=O)CN(C)C(=O)c1cccc(-c2ccc(O)cc2)c1	i
COc1ccc(Nc2nc(N3CCCC3)nc3c2cnn3-c2ccccc2)cc1	+
CCCNC(=O)C1CCC(Cn2c(=O)c3sccc3n(CC(=O)NCc3ccco3)c2=O)CC1 (centres undefined)	i
Cc1cc(N(C)Cc2ncccc2C)nc(-c2ccccc2)n1	i
Cc1cc(C)n2nc(CN(C(=O)CCc3ccccc3)c3cccc(Cl)c3)nc2n1	i
O=C(CN1c2ccc(F)cc2-c2ccccc2S1(=O)=O)Nc1ccccc1C(=O)N1CCCCC1	i
CCCc1c(C)nc2ncnn2c1Sc1ccc(NC(=O)c2ccc3c(c2)OCO3)cc1	i
Cc1cc(C)n2nc(CN(c3ccc(Cl)cc3)S(=O)(=O)c3ccccc3)nc2n1	+
CCOC(=O)Nc1ccc2c(c1)NC(=O)CC2c1cccc(-n2cccn2)c1 (centres undefined)	i
O=C(CN1c2ccc(Br)cc2-c2ccccc2S1(=O)=O)NCc1ccccn1	+
COc1ccc(CNS(=O)(=O)c2cc(N3C(=O)CCS3(=O)=O)ccc2OC)cc1	i
O=C(CN1CCCN(Cc2cccc(Cl)c2)S1(=O)=O)Nc1cccc(Cl)c1	i
O=C(NCc1ccccc1)c1nc[nH]c1C(=O)N1CCCCC1	i
CCCCOC(=O)c1ccc(NC(=O)CN2c3ccc(F)cc3-c3ccccc3S2(=O)=O)cc1	+
CCOC(=O)c1cc2n(n1)CC(C)(C(=O)NCCC(C)C)N(c1cc(OC)cc(OC)c1)C2=O (centres undefined)	i
CC(C)n1cnc2nc(CSc3ccccc3NC(=O)c3cccc(F)c3)cc(=O)n21	+
COc1ccc(-c2c(C)[nH]c(=O)[nH]c2=O)c2ccc(C)nc12	i
NS(=O)(=O)c1ccc(CCN[C@H]2CS(=O)(=O)C[C@@H]2S(=O)(=O)c2cccs2)cc1	i
Cc1cc2c(cc1S(=O)(=O)N1CCCC1C(=O)N1CCc3ccccc31)OCC(=O)N2 (centres undefined)	+
COC(C)(C)CC(C)NCCn1nc(C)c(Cl)c1C (centres undefined)	i
CCc1cc(Sc2ccccc2NC(=O)c2cc(OC)cc(OC)c2)n2nc(C)nc2n1	i
O=C(CN1CCN(Cc2ccc(F)cc2Cl)S1(=O)=O)Nc1ccc2c(c1)OCO2	i
